# CYP2C19 activ: increases human CYP2C19 enzyme activity; P33261; recombinant CYP2C19, luciferin-H EGE luminescence; stronger effect = higher value; 0 = fully inhibited enzyme, 1 = untreated enzyme; activation factor at 5 µM; 96,000 tested, under 10 active; AID 1025;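 active = activation factor of at least 2 at 5 µM in the primary screen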
# Target sequence (P33261 whole entry, looked up): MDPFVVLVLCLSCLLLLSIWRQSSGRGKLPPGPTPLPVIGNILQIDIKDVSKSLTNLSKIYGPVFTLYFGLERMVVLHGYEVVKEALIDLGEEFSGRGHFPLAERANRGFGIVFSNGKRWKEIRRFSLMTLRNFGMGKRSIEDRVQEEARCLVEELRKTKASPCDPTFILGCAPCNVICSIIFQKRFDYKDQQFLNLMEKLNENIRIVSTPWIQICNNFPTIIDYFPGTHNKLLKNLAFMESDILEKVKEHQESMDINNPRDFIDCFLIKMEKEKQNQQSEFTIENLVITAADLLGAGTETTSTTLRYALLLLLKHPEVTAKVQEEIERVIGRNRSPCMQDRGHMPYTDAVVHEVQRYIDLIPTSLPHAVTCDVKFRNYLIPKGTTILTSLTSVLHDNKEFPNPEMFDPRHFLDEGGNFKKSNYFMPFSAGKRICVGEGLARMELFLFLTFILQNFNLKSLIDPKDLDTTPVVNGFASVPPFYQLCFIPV
# CYP2C9 act: activators of human CYP2C9 | P11712 | recombinant CYP2C9, luciferin-H conversion, luminescence; stronger effect = higher value; factor 1 = untreated enzyme, 0 = blocked | activation factor at 5 µM | hit rate 1.4% among 96,000 | AID 1024;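 active = activation factor of 2 or more for CYP2C9 at a 5 µM dose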
# PostGolgi yeast: growth inhibition of a yeast mutant, post-Golgi transport screen | post-Golgi transport phenotypic cell assay | inhibition, % at 10 µM | hit rate 0.9% among 98,000;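 also: yeast cells grown in 1536-well plates; yeast grown about 18 h at 30C before absorbance read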
# PostGolgi ctrl: yeast control strain growth, post-Golgi counter-screen; inhibition, % at 10 µM; efflux-deficient yeast background strain, growth absorbance A615, 16 h; AID 738; hit rate 5% among 98,000
# CYP2C19 inh: human CYP2C19 inhibition; P33261; CYP2C19 Supersomes, luciferin-H EGE luminescence, 30 min; inhibition, % at 5 µM; hit rate 21% among 96,000; AID 778;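 active = CYP2C19 inhibition above a set limit at 5 µM in the primary screen, cut at about 50% in these data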
# CYP2C9 inhib: inhibitors of human CYP2C9; P11712; CYP2C9 Supersomes, luciferin-H conversion, luminescence; inhibition, % at 5 µM; hit rate 20% among 96,000;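 active = blocking of liver enzyme CYP2C9 beyond about 50% at 5 µM, limit read from the data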
# Hits are given with their value; - = inactive; . = no result shown. In the library only some 32% were active in any assay of this set; here they are far more common. Rule as the data show it, unless noted: active = inhibition above about 30%; inactive = the rest.
SMILES,CYP2C19 activ,CYP2C9 act,PostGolgi yeast,PostGolgi ctrl,CYP2C19 inh,CYP2C9 inhib
O=C(NC1CC1)c1c[nH]c2ccc(S(=O)(=O)Nc3cccc(C(F)(F)F)c3)cc2c1=O,-,-,-,-,-,54
Cc1ccc(OCCCCn2ccnc2)c(Cl)c1,-,-,-,-,100,98
O=C1CC(Cc2ccccc2)C(=O)N1CCCn1ccnc1 (configuration not stated),-,-,-,-,100,69
CCOC(=O)c1c(C)[nH]c(C(=O)CSc2nnc(C3CC3)n2N)c1C,-,-,-,-,69.3,65.8
COc1cc(C2c3c(oc4ccc(C)cc4c3=O)C(=O)N2c2cc(C)ccn2)cc(OC)c1OC (configuration not stated),-,-,.,.,-,59
CCn1c(=O)cc(NC2=NCC(C)CN2c2cccc(Cl)c2)n(C)c1=O (configuration not stated),-,-,-,-,-,-
O=C(COc1ccc(S(=O)(=O)N2CCOCC2)cc1)Nc1ccc(Cl)c(C(F)(F)F)c1,-,-,-,-,-,53.1
Cc1ccc(CSCCNC(=O)c2ccc(Cl)c(S(=O)(=O)N3CCOCC3)c2)cc1,-,-,-,-,62,81
COc1ccc(CCNC(=O)CSc2nc(-c3ccco3)cc(C(F)(F)F)n2)cc1OC,-,-,-,-,-,-
N#C/C(Cn1c[n+](NC(=O)Nc2ccccc2)cn1)=N/O,-,-,-,-,-,-
CCN(CC)CCNc1ncnc2c1[nH]c1ccc(OC)cc12,.,.,-,-,.,.
COc1ccc(C2/C(=C(/O)c3ccccc3)C(=O)C(=O)N2c2ccccn2)c(OC)c1 (configuration not stated),-,-,-,-,-,-
COc1ccc(OC)c(NC(=O)CS(=O)(=O)c2ccccc2)c1,-,4.3,-,-,69,-
O=C(CN1CCN(Cc2ccc(F)cc2Cl)C1=O)NCCc1ccc(Cl)cc1,-,-,-,37,-,67
CCOc1cccc(NC(=O)C2CC(=O)N(C)C2)c1 (configuration not stated),-,-,-,-,-,-
CCCCCc1c(C)nc(N2CCOCC2)[nH]c1=O,-,-,-,-,-,-
O=C(NCCC1=CCCCC1)c1ccc(Cl)c(S(=O)(=O)N2CCOCC2)c1,-,-,-,-,51,60
O=C(c1cc2ccccc2oc1=O)N(Cc1ccco1)Cc1cccs1,-,-,-,49.4,-,66.0
COC(=O)CSc1nnc2c(C)cc3cc4c(cc3n12)OCCO4,-,-,.,.,-,-
Cc1nn(C)c(Oc2ccccc2)c1CCNS(=O)(=O)c1ccc(Cl)cc1,-,-,-,-,97,80
Cc1cccn2c(=O)c3cc(C#N)c(=O)n(Cc4cccnc4)c3nc12,-,-,.,.,-,-
CC(C)CN(CC(C)C)C1=N/C(=C\c2ccco2)C(=O)N1c1ccccc1,-,-,-,-,-,-
Cn1c(/N=C/c2cccs2)nc2ccccc21,-,-,-,-,-,-
CCOc1ccc(NC(=O)CSc2nnc(C3CC3)n2N)cc1,-,-,-,-,-,-
COC(=O)c1ccccc1NC(=O)N1CCN(C(=O)c2ccco2)CC1,-,-,-,-,52.1,-
SMILES,CYP2C19 activ,CYP2C9 act,PostGolgi yeast,PostGolgi ctrl,CYP2C19 inh,CYP2C9 inhib
CCCCOC(=O)C1C2C=C[C@]3(CN(CCCOC)C(=O)[C@H]13)O2 (some centres not stated),-,-,-,-,-,-
COc1cccc(NC(=S)NNC(=O)c2ccccc2OC(F)F)c1,-,-,-,-,-,64.2
CC(C)Cc1cc(C(=O)N2CCN(C(c3ccccc3)c3ccccc3)CC2)no1,-,-,-,-,-,79
COC(=O)C1CN(S(=O)(=O)c2ccccc2)CCN1S(=O)(=O)c1ccccc1 (configuration not stated),-,-,-,-,97.9,73.5
N#Cc1cc(-c2ccccc2)oc1NC(=O)c1ccco1,-,-,-,-,-,-
CCc1ccc(CCC(=O)Nc2sc3c(c2C#N)CCCC3)o1,-,-,-,-,-,-
COc1cc(S(=O)(=O)N2CCCCC2)ccc1NC(=O)c1ccc(F)cc1,-,-,-,-,-,-
COc1cc(C(O)P(=O)(OC2CCCCC2)c2ccc(N(C)C)cc2)cc(OC)c1OC (configuration not stated),-,-,-,-,83.8,-
CCN(CC)CCCNC(=O)c1cc(-c2ccc(O)cc2)on1,-,2.3,-,-,-,-
COC(=O)c1cc(COC(=O)c2cccnc2SC)oc1C,-,-,-,-,-,-
CCC(C)N(CCNC(=O)CC1Oc2ccc(C)cc2NC1=O)C1CCCCC1 (configuration not stated),-,-,-,-,-,-
CCOC(=O)c1c(C)[nH]c(C(=O)COC(=O)C(C)N2C(=O)C3CCCCC3C2=O)c1C (configuration not stated),-,-,-,-,55.3,51.8
C=CCOc1nc2c(c(=O)n(Cc3ccc(Cl)cc3)c(=O)n2C)n1C,-,-,-,-,-,-
O=C(Cn1ncc2c(=O)oc3ccccc3c21)N1CCCc2ccccc21,-,-,-,-,-,67
CC1(C)CC(=O)C2=C(C1)NC(=O)CC2C(=O)NCc1ccc(F)cc1 (configuration not stated),-,-,-,-,-,-
COc1ccc(CNC(=O)COC(=O)c2cc(-c3cccs3)nc3ccccc23)cc1OC,-,-,-,-,-,74.8
CCOC(=O)Cn1ncc2c(=O)oc3ccccc3c21,-,-,-,-,-,-
COc1ccc(C(=O)c2ccc(Cl)cc2Cl)cc1,-,-,-,-,-,-
CCc1cccc(CC)c1NC(=O)CSc1nnc(C(C)C)n1CC,-,-,-,-,-,-
O=C(CN1CCNCC1)Nc1ccc(Oc2ccccc2)cc1,-,-,-,39,-,-
O=C(Nc1ccc2c(c1)OCCO2)C1CCCN(S(=O)(=O)c2cccc3nsnc23)C1 (configuration not stated),-,-,-,-,-,-
COc1ccc(Cl)cc1NC(=S)N1CCN(c2ccccn2)CC1,-,2.5,-,-,56.0,-
Cc1ccc2c(c1)cc(CN(Cc1ccco1)S(=O)(=O)c1ccccc1)c1nnnn12,-,-,-,45,-,-
CC(=O)c1cn(CC(=O)NCc2cccnc2)c2ccccc12,-,-,-,-,77,83
O=C1NC2(CCCC2)N=C1c1ccc(Cl)cc1,-,-,-,-,84,-
SMILES,CYP2C19 activ,CYP2C9 act,PostGolgi yeast,PostGolgi ctrl,CYP2C19 inh,CYP2C9 inhib
CCOC(=O)c1cnc2scnn2c1=O,-,-,-,37,-,-
Cc1ccc2c(CC(=O)Nc3nc(C)cs3)coc2c1,-,-,-,-,-,-
O=C(NCc1cccs1)c1ccncc1,-,-,-,-,-,-
CCOC(=O)c1cnc(SCC(=O)Nc2ccc3c(c2)OCCO3)nc1N,-,-,-,-,-,69.3
Brc1cc(Br)c2nc(-c3cccs3)ccc2c1,-,-,-,-,-,-
Cn1c(COc2ccccc2)nnc1SCC(=O)Nc1ccc(S(N)(=O)=O)cc1,-,-,-,-,-,-
Cc1ccc(C(=O)NCc2occc2C(=O)O)o1,-,-,34,-,-,-
